Data published in PubChem BioAssay (NCI).
Where “and” joins values, the source holds several entries; their conditions need not be identical. Equal values may be shown once. About 83,000 compounds went through this panel and 20% of them were active in at least one assay; those are over-represented in the sample as a whole.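 Compound tested at a single concentration for 48 hours in 96-well plates; a percent growth value below 10 was scored as active.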 Values without a mark were called inactive. Calls of active or inactive are those of the source.

Test system: EKVX NSCLC
Experiment: NCI-60 one-dose screen, 48 h (100 = growth as untreated, 0 = no growth, -100 = all killed)
Settings: 10 µM unless noted

| Structure (SMILES) | growth |
| --- | --- |
| C=CC(=O)N1CCN(c2ccc3nc4c(nc3c2C(F)(F)F)C(=O)c2ncccc2C4=O)CC1 | 30.4% |
| O=C(N/N=C/c1ccc(-c2cccc([N+](=O)[O-])c2)s1)c1[nH]c2ccc(Br)cc2c1-c1ccccc1 | 94.7% |
| CCCCNc1ccc2c3c(cccc13)C(=O)N(NCC(O)COc1ccc3c(C)cc(=O)oc3c1)C2=O (configuration not stated) | 77.4% |
| CC(=O)Nc1cccc(-n2c(COc3ccc(Br)cc3)nc3ccccc32)c1 | 98.1% and 103% |
| CC(=O)c1c2c(c3ccc4c5ccccc5ccc4n13)C(=O)c1ccccc1C2=O | 77% |
| CC1=NN(C2=NC(=O)C(CC(=O)Nc3ccccc3C(F)(F)F)S2)C(c2ccc(N(C)C)cc2)C1 (configuration not stated) | 48.5% |
| Cc1ccc(C2CC(c3ccc(NC(=O)Nc4ccccc4)cc3)=NN2c2ccc(S(C)(=O)=O)cc2)cc1 (configuration not stated) | -2.75% (active) |
| O=C(CSc1nc2sc3c(c2c(=O)n1-c1ccc(Cl)cc1)CCCC3)N/N=C/C=C/c1ccccc1 | 39.7% |
| O=C(COc1ccc(/C=C2/C(=O)Nc3ccc(Cl)cc32)cc1)Nc1ccc(Br)cc1 | -27.8% (active) |
| CC(C)(C)OC(=O)N1CCC2(CC1)Oc1ccccc1[C@H]1CC(c3ccc(Br)cc3)=NN12 | 56.6% |
| N#Cc1c(-c2ccc(F)cc2)nc(SCc2ccc(F)cc2)nc1N1CCNCC1 | 1.29% (active) |
| Cc1ccc(/C=C/C(=O)c2ccc(S(=O)(=O)NCCNc3nc(N(C)C)nc(N4CCOCC4)n3)cc2)cc1 | 82.6% |
